Laboratory results: PubChem BioAssay (Tox21)
Records with an inconclusive call do not appear. Where a call stands in place of a potency, no number is given. The source made the active and inactive calls. The call rests on the fitted dose curve; in most records, active means well fitted cell-killing curve with a large enough effect in the repeat runs; inconclusive means weak or mixed curves, or effect the other way; inactive means flat fitted curve, though single readings scatter.

Assay: cAMP Responsive Elements (CRE) small molecule agonists, cell-based qHTS assay: qHTS cell viability counter screen (AID 2060914);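 further: viability read after 3 h of compound exposure; nearly all actives have a fitted effect of over 50% in size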
Conditions: CRE-bla HEK293T viability, CellTiter-Glo luminescence, 5 h; series mostly up to 92.4 µM
Method in brief: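 CRE-bla HEK 293T cells, plated 18 h at 37 °C, were exposed to compounds for 3 h at 37 °C/5% CO2. Viability was then measured in the same wells by CellTiter-Glo luminescence after 30 min at room temperature.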
Potency means the concentration at half of the fitted maximal effect.

SMILES | Potency
N#Cc1ccc(C(=O)O)cc1 | inactive
C=C(C)C1CC=C(C)C(OC(C)=O)C1 (stereo not given) | inactive
CCC(C)COC(C)=O (stereo not given) | inactive
CCOc1ccccc1C(N)=O | inactive
O=c1cc[nH]cc1 | inactive
O=C(OCC1CCC2OC2C1)C1CCC2OC2C1 (stereo not given) | inactive
CC(C)=O | 25 µM (active)
CCC(C)(C)OC | inactive
Nc1ccc(S(=O)(=O)Nc2cnc3ccccc3n2)cc1 | inactive
OCc1ccccc1O | inactive
N#CCCOCCOCCC#N | inactive
CC(=O)c1ccc(Cl)c(Cl)c1Cl | inactive
CC(C)Cc1ccc(C(C)C(=O)O)cc1 (stereo not given) | inactive
CCOC(=O)CC(C)=O | inactive
O=[N+]([O-])c1ccc(CCO)cc1 | inactive
CCCCCCCCCCCSCC(=O)O | inactive
O=C(CS)OCCOC(=O)CS | inactive
CCc1nccnc1C | inactive
O=C1CCc2ccccc2O1 | inactive
CCOc1ccc2c(c1)C(C)=CC(C)(C)N2 | inactive

SMILES | Potency
CC/C=C/CCCCCCCCCCOC(C)=O | inactive
C=C/C(C)=C/C/C=C(\C)CCC=C(C)C | inactive
CCC(C(=O)NC(=O)NC(C)=O)c1ccccc1 (stereo not given) | inactive
CC1(C)[C@H](C(=O)O)N2C(=O)C[C@H]2S1(=O)=O | inactive
CC(C)C(=O)OCCc1ccccc1 | inactive
Nc1nc2ccccc2[nH]1 | inactive
CO[C@@H]1COCC[C@@H]1N[C@@H]1CC[C@@](C(=O)N2CCc3ncc(C(F)(F)F)cc3C2)(C(C)C)C1 | inactive
CCCCCCCC(=O)O | inactive
NC(=O)N1c2ccccc2CC(=O)c2ccccc21 | inactive
CCC(=O)Nc1cccc(N)c1 | inactive
CCCC(O)C(CC)CO (stereo not given) | inactive
CC1=C(/C=C/C(C)=C\C=C\C(C)=C\C(=O)O)C(C)(C)CCC1 | inactive
Sc1nc2ccccc2s1 | inactive
CC(C)(COC(=O)c1ccccc1)COC(=O)c1ccccc1 | inactive
Cc1cc(C(=C2C=CC(=Nc3ccc(S(=O)(=O)O)cc3S(=O)(=O)O)C=C2)c2ccc(Nc3ccc(S(=O)(=O)O)cc3)cc2)ccc1N | inactive
C=CCCC | inactive
CCOC(=O)[C@H](CCc1ccccc1)N[C@H]1CCc2ccccc2N(CC(=O)O)C1=O | inactive
CC(C)CCO | inactive
Nc1nccs1 | inactive
O=C(O)CC(=O)O | inactive
